The campaign covered roughly 5,500 compounds. About 2,000 (36%) were called active. About 18% were inconclusive and are not listed. Rule as the data show it: active = normalized growth mostly below about 0.91 (no sharp cut-off); inconclusive = no clear call, values can overlap the other calls; inactive = mostly above about 0.92. The list shows a part of the results.
Assay: chemical genetic growth profiling, strain panel (AID 1159580);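 also: tested at 20 µM; growth read once vehicle control cultures reached saturation at 30 °C; 1 = growth at the plate median or of vehicle wells; lower values mean less growth of the strain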
Details: S. cerevisiae deletion strains, growth OD

Measured: normalized growth

FC(F)(F)c1ccc(C2Sc3ccccc3N=C3c4ccccc4CC32)cc1 (stereo unspecified)
inactive: locus YAR019C, strain CDC15, stronger effect = lower value 1.01 | locus YBL105C, strain PKC1, stronger effect = lower value 1.03 | locus YBR135W, strain CKS1, stronger effect = lower value 1.01 | locus YBR136W, strain MEC1, stronger effect = lower value 1 | locus YBR160W, strain CDC28, stronger effect = lower value 1.02 | locus YDL017W, strain CDC7, stronger effect = lower value 1.01 | locus YDL028C, strain MPS1, stronger effect = lower value 0.996 | locus YDL101C, strain DUN1, stronger effect = lower value 1 | locus YDL108W, strain KIN28, stronger effect = lower value 0.994 | locus YDL132W, strain cdc53, stronger effect = lower value 1.02 | locus YDL214C, strain PRR2, stronger effect = lower value 1.02 | locus YDR052C, strain DBF4, stronger effect = lower value 1.01 | locus YDR054C, strain cdc34, stronger effect = lower value 1.02 | locus YDR226W, strain ADK1, stronger effect = lower value 0.996 | locus YDR477W, strain SNF1, stronger effect = lower value 1.03 | locus YER123W, strain YCK3, stronger effect = lower value 0.96 | locus YER133W, strain GLC7, stronger effect = lower value 1 | locus YFL009W, strain cdc4, stronger effect = lower value 1.01 | locus YFL029C, strain CAK1, stronger effect = lower value 1 | locus YFR003C, strain YPI1, stronger effect = lower value 1.02 | locus YFR019W, strain FAB1, stronger effect = lower value 0.985 | locus YFR028C, strain CDC14, stronger effect = lower value 1.01 | locus YGR040W, strain KSS1, stronger effect = lower value 1.02 | locus YGR052W, strain FMP48, stronger effect = lower value 1.04 | locus YGR092W, strain DBF2, stronger effect = lower value 0.979 | locus YHR030C, strain SLT2, stronger effect = lower value 0.97 | locus YHR079C, strain IRE1, stronger effect = lower value 1.01 | locus YHR082C, strain KSP1, stronger effect = lower value 1.01 | locus YHR205W, strain SCH9, stronger effect = lower value 0.953 | locus YIL147C, strain SLN1, stronger effect = lower value 1 | locus YJL095W, strain BCK1, stronger effect = lower value 0.985 | locus YJL128C, strain PBS2, stronger effect = lower value 0.973 | locus YJL157C, strain FAR1, stronger effect = lower value 1.02 | locus YJR016C, strain ILV3, stronger effect = lower value 1.02 | locus YJR066W, strain TOR1 (second series), stronger effect = lower value 0.999 | locus YJR066W, strain TOR1, stronger effect = lower value 0.993 | locus YKL048C, strain ELM1, stronger effect = lower value 0.984 | locus YKL067W, strain YNK1, stronger effect = lower value 1 | locus YKL101W, strain HSL1, stronger effect = lower value 1.04 | locus YKL193C, strain SDS22, stronger effect = lower value 1.01 | locus YKL203C, strain TOR2, stronger effect = lower value 1.1 | locus YLR113W, strain HOG1, stronger effect = lower value 0.87 | locus YLR133W, strain CKI1, stronger effect = lower value 0.987 | locus YLR403W, strain SFP1, stronger effect = lower value 0.991 | locus YML070W, strain DAK1, stronger effect = lower value 0.981 | locus YMR001C, strain CDC5, stronger effect = lower value 1.02 | locus YMR205C, strain PFK2 (second series), stronger effect = lower value 0.995 | locus YMR277W, strain FCP1, stronger effect = lower value 1.02 | locus YNL006W, strain LST8, stronger effect = lower value 1 | locus YNL020C, strain ARK1, stronger effect = lower value 1.01 | locus YNL161W, strain CBK1, stronger effect = lower value 1.03 | locus YNL183C, strain NPR1, stronger effect = lower value 0.969 | locus YNL207W, strain RIO2, stronger effect = lower value 1.02 | locus YNL222W, strain SSU72, stronger effect = lower value 1.01 | locus YNL307C, strain MCK1 (second series), stronger effect = lower value 0.937 | locus YOL078W, strain AVO1, stronger effect = lower value 0.998 | locus YOL136C, strain PFK27, stronger effect = lower value 0.993 | locus YOR061W, strain CKA2, stronger effect = lower value 0.993 | locus YOR119C, strain RIO1, stronger effect = lower value 1.02 | locus YOR231W, strain MKK1, stronger effect = lower value 1 | locus YOR329C, strain SCD5, stronger effect = lower value 1.03 | locus YPL031C, strain PHO85, stronger effect = lower value 1.06 | locus YPL153C, strain RAD53, stronger effect = lower value 1.03 | locus YPL204W, strain HRR25, stronger effect = lower value 1.01 | locus YPL209C, strain IPL1, stronger effect = lower value 1.02 | locus YPL256C, strain CLN2, stronger effect = lower value 0.951 | locus YPR025C, strain CCL1, stronger effect = lower value 1.02 | locus YPR106W, strain ISR1, stronger effect = lower value 0.996 | locus YPR111W, strain DBF20, stronger effect = lower value 0.985 | strain NNK1, stronger effect = lower value 1.01 | strain TSCII, stronger effect = lower value 1.02

— PubChem BioAssay AID1159580 (chemical genetic matrix, 2015)
